Reference: PubChem BioAssay
Unmarked numbers belong to inactive results. No rule for the calls is given here.

These compounds were tested against Pantothenate synthetase (Mycobacterium tuberculosis (strain ATCC 25618 / H37Rv)) (UniProt P9WIL5) (assay: Recombinant Mtb pantothenate synthetase (PanC) inhibitors, coupled enzyme, confirmatory (AID 375;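 also: 0% = full reaction with vehicle and 100% = no enzyme background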)). Settings: coupled enzyme assay; at 10 µM, active compounds read high.
Sequence of Pantothenate synthetase (Mycobacterium tuberculosis (strain ATCC 25618 / H37Rv)) (P9WIL5 whole entry, looked up): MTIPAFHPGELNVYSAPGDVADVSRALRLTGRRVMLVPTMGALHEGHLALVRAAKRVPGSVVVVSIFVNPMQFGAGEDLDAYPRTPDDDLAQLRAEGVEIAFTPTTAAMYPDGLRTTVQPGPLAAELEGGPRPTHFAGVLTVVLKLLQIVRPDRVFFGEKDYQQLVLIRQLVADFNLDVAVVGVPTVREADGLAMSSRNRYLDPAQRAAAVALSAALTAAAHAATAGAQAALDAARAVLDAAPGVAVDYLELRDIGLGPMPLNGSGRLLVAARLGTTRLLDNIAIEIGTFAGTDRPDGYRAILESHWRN

First: CC(Sc1nnnn1-c1ccccc1)C(=O)Nc1ccc(Cl)cn1 (configuration not stated)
Second: CCCC(=O)Nc1ccc(NC(=O)c2ccccc2OC)cn1
The inhibition of the first is higher: 2% for the first, 0% for the second.

Going from `Cc1nn(CC(O)Cn2c3c(c4ccccc42)CCN(C)C3=O)c(C)c1Br` (configuration not stated) to `O=c1cc(CSc2nnc(COc3ccc(Cl)cc3)o2)c2ccccc2[nH]1`, the inhibition falls from 7% to 3%.

Compared with `O=C(Cc1cccs1)N(c1ccccc1)C1C=CS(=O)(=O)C1` (configuration not stated), `Cc1cc(NC(=O)c2ccccc2Oc2ccccc2)no1` is higher in inhibition: 3% for the first, 12% for the second.

First: N#Cc1ccc(CSc2nnc(-c3ccccn3)n2-c2ccccc2)cc1
Second: O=C(COc1ccc2ccccc2c1)N1CCCC1
The inhibition of the first is lower: 0% for the first, 8% for the second.

First: CCCN1CCN(CCCNC(=O)Cn2nc(-c3ccc(Cl)cc3)ccc2=O)CC1
Second: CCc1cc(=O)oc2c(CN3CCN(C)CC3)c(O)c(Cl)cc12
The inhibition of the first is lower: 0% for the first, 5% for the second.

Compared with `COc1cccc(N2CCN(CC(=O)c3c[nH]c4ccc(OC)cc34)CC2C)c1` (configuration not stated), `COc1ccc(OC)c(NC(=O)c2cn(C)c(=O)c3cc(OC)c(OC)cc23)c1` is lower in inhibition: 2% for the first, 1% for the second.

Going from `COc1ccc(CNC(=O)c2cnc3n(c2=O)CCS3)cc1` to `O=C(NC1CC2CCC1C2)c1ccc(CN2CCOCC2)cc1` (configuration not stated), the inhibition rises from 0% to 5%.

Going from `O=C(c1ccc2c(c1)OCCO2)N1CCCCC1` to `CCOC(=O)CC1=C(C(=O)OCC)C(c2ccc(C)o2)C(C#N)=C(N)O1` (configuration not stated), the inhibition falls from 1% to 0%.

Work on `CCOC(=O)c1sc(C)c2c(=O)n(CC)nnc12` yielded an inhibition of 0%.
